Drawing on PubChem BioAssay (NCATS), this text covers Potency, max response and outcome for 36 compounds.

Structures are written as SMILES. Results filed as inconclusive are left out. Where a call stands in place of a potency, no number is given. Activity calls are given as the source filed them. The call rests on the fitted dose curve; in most records, active means well fitted inhibition curve with a large enough effect; inconclusive means small, poorly fitted or top-dose-only effect; inactive means flat fitted curve, though single readings scatter.
Further: nearly all actives have a fitted effect of over 60% in size.
Potency means the concentration at half of the fitted maximal effect.

One experiment deals with TAB165. The experiment in a line: qHTS profiling for inhibitors of Plasmodium falciparum proliferation (AID 504749). The note with it: P. falciparum in erythrocytes, SYBR Green DNA, 72 h; series mostly up to 28.7 µM. In outline: (§1)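 Readout was DNA-dye fluorescence from lysed cultures, ex 485/em 535 nm. Parasitized red cells had grown 72 h with compound; data scaled between 0.29 uM artemisinin and DMSO wells and corrected using vehicle-only plates.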
As for `CCCN(CCC)S(=O)(=O)c1ccc(C(=O)O)cc1`, the Potency entry was “inactive”.

`CC(C)Cc1ccc(CC(=O)O)cc1`: the Potency result is “inactive”.

For the compound `c1ccc(CC2=NCCN2)cc1`, the Potency result is “inactive”.

As for `OCc1ccccn1`, the Potency entry is “inactive”.

For `Cc1cc(C)cc(OCC2CNC(=O)O2)c1` (stereo not given), the Potency result is “inactive”.

On to `CC(=O)NCCCCCC(=O)O`, for which the Potency result was “inactive”.

As for `O=C1C(CCS(=O)c2ccccc2)C(=O)N(c2ccccc2)N1c1ccccc1` (stereo not given), the Potency entry is “inactive”.

On to `CC(=O)Nc1ccc(OCC(O)CNC(C)C)cc1` (stereo not given), for which the Potency entry was “inactive”.

Regarding `NS(=O)(=O)c1ccc(Cl)c(S(N)(=O)=O)c1`, the Potency result is “inactive”.

For `CC[C@H](c1ccc(O)cc1)[C@@H](CC)c1ccc(O)cc1`, the Potency entry is “inactive”.

As for `C/C=C/C=N/NC(=O)c1ccncc1`, the Potency result was “inactive”.

In the case of `CCOc1ccccc1C(N)=O`, the Potency result was “inactive”.

With `NCCNc1cccc2ccccc12`, the Potency entry is “inactive”.

As to `CC1(COc2ccc(CC3SC(=O)NC3=O)cc2)CCCCC1` (stereo not given), the Potency entry was “inactive”.

`O=C(Oc1cccc2cccnc12)c1ccccc1`: the Potency entry was “inactive”.

As for `O=C(O)P(=O)(O)O`, the Potency result is “inactive”.

In the case of `O=S(c1cc(Cl)cc(Cl)c1O)c1cc(Cl)cc(Cl)c1O`, the Potency was 0.355 µM (active).

For `Nc1ccc(C(=O)NCC(=O)O)cc1`, the Potency entry is “inactive”.

Regarding `C#C[C@]1(O)CC[C@H]2[C@@H]3CCc4cc(OC)ccc4[C@H]3CC[C@@]21C`, the Potency entry was “inactive”.

On to `O=C(Nc1ccc([N+](=O)[O-])cc1)Nc1ccc([N+](=O)[O-])cc1`, for which the Potency result was “inactive”.

As to `O=C(O)Cc1csc(-c2ccc(Cl)cc2)n1`, the Potency entry is “inactive”.

As for `CCNC(=O)NCc1cccc(Cl)c1`, the Potency result is “inactive”.

A further experiment has as its system W2. The experiment is described as above. Conditions: P. falciparum in erythrocytes, SYBR Green DNA, 72 h; series mostly up to 28.7 µM. The essentials:
as §1
In the case of `CCCN(CCC)S(=O)(=O)c1ccc(C(=O)O)cc1`, the Potency result was “inactive”.

For the compound `CC(C)Cc1ccc(CC(=O)O)cc1`, the Potency entry is “inactive”.

For `c1ccc(CC2=NCCN2)cc1`, the Potency result was “inactive”.

Take `CC(C)[N+](C)(C)CC(O)COc1cccc2ccccc12` (stereo not given): the Potency entry was “inactive”.

On to `OCc1ccccn1`, for which the Potency result was “inactive”.

`CC(=O)NCCCCCC(=O)O`: the Potency entry was “inactive”.

With `O=C1C(CCS(=O)c2ccccc2)C(=O)N(c2ccccc2)N1c1ccccc1` (stereo not given), the Potency result was “inactive”.

Turning to `CC(=O)Nc1ccc(OCC(O)CNC(C)C)cc1` (stereo not given), the Potency result was “inactive”.

As to `NS(=O)(=O)c1ccc(Cl)c(S(N)(=O)=O)c1`, the Potency result was “inactive”.

With `CC[C@H](c1ccc(O)cc1)[C@@H](CC)c1ccc(O)cc1`, the Potency entry is “inactive”.

On to `C/C=C/C=N/NC(=O)c1ccncc1`, for which the Potency result was “inactive”.

For `CCOc1ccccc1C(N)=O`, the Potency result is “inactive”.

As for `CC1(COc2ccc(CC3SC(=O)NC3=O)cc2)CCCCC1` (stereo not given), the Potency entry is “inactive”.

Take `O=C(O)P(=O)(O)O`: the Potency entry was “inactive”.

Consider `CN1CCN(CCC(=O)N2c3ccccc3Sc3ccc(C(F)(F)F)cc32)CC1`, for which the Potency was 4.26 µM (active).

As to `Nc1ccc(C(=O)NCC(=O)O)cc1`, the Potency result is “inactive”.

Turning to `CN1CCN(C2=Nc3ccccc3Sc3ccc(Cl)cc32)CC1`, the Potency was 3.79 µM (active).

Turning to `C#C[C@]1(O)CC[C@H]2[C@@H]3CCc4cc(OC)ccc4[C@H]3CC[C@@]21C`, the Potency entry was “inactive”.

As to `O=C(Nc1ccc([N+](=O)[O-])cc1)Nc1ccc([N+](=O)[O-])cc1`, the Potency was 2.39 µM (active).

For `O=C(O)Cc1csc(-c2ccc(Cl)cc2)n1`, the Potency entry is “inactive”.

`CC(=O)O[C@]1(C(C)=O)CC[C@H]2[C@@H]3C=C(Cl)C4=CC(=O)CC[C@]4(C)[C@H]3CC[C@@]21C`: the Potency was 10.7 µM (active).

For `CCNC(=O)NCc1cccc(Cl)c1`, the Potency entry is “inactive”.

Another experiment deals with CRL-7250. The experiment in a line: Cytotoxic Profiling of Annotated Libraries Using Quantitative High-Throughput Screening (AID 1296008). Conditions: Five cell lines viability, CellTiter-Glo ATP luminescence, 48-72 h; max response: stronger effect = lower value. In outline:
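Cells exposed to compounds for 48 or 72 hr at 37 degrees Celsius. Viability read as ATP-coupled luminescence with CellTiter-Glo after 10 min at room temperature.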
On the technique in general: Cellular ATP, detected with luciferase, serves as a proxy for viable cell number.
With `CCCN(CCC)S(=O)(=O)c1ccc(C(=O)O)cc1`, the max response is -3.77% (inactive).

On to `CC(C)Cc1ccc(CC(=O)O)cc1`, for which the max response is 2.76% (inactive).

On to `c1ccc(CC2=NCCN2)cc1`, for which the max response is 1.69% (inactive).

As to `CC(C)[N+](C)(C)CC(O)COc1cccc2ccccc12` (stereo not given), the max response was -19.4% (inactive).

In the case of `CC(C)(C)NCC(O)COc1cccc2c1C[C@H](O)[C@H](O)C2` (stereo not given in full), the compound was classed as inactive.

`OCc1ccccn1`: the max response was -1.84% (inactive).

Consider `Cc1cc(C)cc(OCC2CNC(=O)O2)c1` (stereo not given), for which the max response was 2.93% (inactive).

With `C[C@H]1O[C@@H](O[C@H]2CC[C@@]3(C)[C@H](CC[C@@H]4[C@@H]3C[C@@H](O)[C@]3(C)[C@@H](C5=CC(=O)OC5)CC[C@]43O)C2)C[C@H](O)[C@@H]1O[C@H]1C[C@H](O)[C@H](O[C@H]2C[C@H](O)[C@H](O[C@@H]3O[C@H](CO)[C@@H](O)[C@H](O)[C@H]3O)[C@@H](C)O2)[C@@H](C)O1`, the Potency is 0.211 µM (active).

As for `O=[N+]([O-])c1ccc(/C=N\O)o1`, the max response was -1.03% (inactive).

Consider `CC(=O)OCC1=C(C(=O)O)N2C(=O)[C@@H](NC(=O)CSc3ccncc3)[C@H]2SC1`, for which the max response was -1.6% (inactive).

As for `CC(=O)NCCCCCC(=O)O`, the max response was -1.79% (inactive).

`O=C1C(CCS(=O)c2ccccc2)C(=O)N(c2ccccc2)N1c1ccccc1` (stereo not given): the max response is -1.85% (inactive).

As to `CC(=O)Nc1ccc(OCC(O)CNC(C)C)cc1` (stereo not given), the max response was -5.23% (inactive).

Regarding `NS(=O)(=O)c1ccc(Cl)c(S(N)(=O)=O)c1`, the max response is -4.09% (inactive).

As to `CC[C@H](c1ccc(O)cc1)[C@@H](CC)c1ccc(O)cc1`, the max response is 3.93% (inactive).

Consider `C/C=C/C=N/NC(=O)c1ccncc1`, for which the max response is -0.246% (inactive).

Turning to `CCOc1ccccc1C(N)=O`, the compound was called inactive.

In the case of `NCCNc1cccc2ccccc12`, the max response is -3.59% (inactive).

On to `C[N+]12CCC(CC1)C(OC(=O)C(O)(c1ccccc1)c1ccccc1)C2` (stereo not given), for which the max response was 3.27% (inactive).

For `CC1(COc2ccc(CC3SC(=O)NC3=O)cc2)CCCCC1` (stereo not given), the outcome was inactive.

Turning to `O=C(Oc1cccc2cccnc12)c1ccccc1`, the max response was -27.3% (inactive).

Consider `CCN1CCN(C(=O)N[C@@H](C(=O)N[C@@H]2C(=O)N3C(C(=O)O)=C(CSc4nnnn4C)CS[C@H]23)c2ccc(O)cc2)C(=O)C1=O`, for which the max response was 3.23% (inactive).

On to `O=C(O)P(=O)(O)O`, for which the call was inactive.

With `O=S(c1cc(Cl)cc(Cl)c1O)c1cc(Cl)cc(Cl)c1O`, the compound was classed as inactive.

For `CN1CCN(CCC(=O)N2c3ccccc3Sc3ccc(C(F)(F)F)cc32)CC1`, the Potency is 15 µM (active).

As for `C=C1c2cccc(O)c2C(O)=C2C(=O)[C@]3(O)C(O)=C(C(N)=O)C(=O)[C@@H](N(C)C)[C@@H]3[C@@H](O)[C@H]12`, the result was inactive.

Take `Nc1ccc(C(=O)NCC(=O)O)cc1`: the max response was -1.17% (inactive).

As to `CN1CCN(C2=Nc3ccccc3Sc3ccc(Cl)cc32)CC1`, the max response is -8.62% (inactive).

Turning to `C#C[C@]1(O)CC[C@H]2[C@@H]3CCc4cc(OC)ccc4[C@H]3CC[C@@]21C`, the max response is -13.3% (inactive).

As for `Cc1cn([C@H]2C[C@H](F)[C@@H](CO)O2)c(=O)[nH]c1=O`, the outcome was inactive.

Turning to `O=C(Nc1ccc([N+](=O)[O-])cc1)Nc1ccc([N+](=O)[O-])cc1`, the max response is -8.01% (inactive).

On to `O=C(O)Cc1csc(-c2ccc(Cl)cc2)n1`, for which the max response is -17.8% (inactive).

Consider `COc1cc([C@H]2Oc3cc([C@H]4Oc5cc(O)cc(O)c5C(=O)[C@@H]4O)ccc3O[C@@H]2CO)ccc1O`, for which the compound was called inactive.

Consider `Nc1nc(Cl)nc2c1ncn2[C@@H]1O[C@H](CO)[C@@H](O)[C@@H]1F`, for which the Potency is 0.596 µM (active).

Turning to `CC(=O)O[C@]1(C(C)=O)CC[C@H]2[C@@H]3C=C(Cl)C4=CC(=O)CC[C@]4(C)[C@H]3CC[C@@]21C`, the max response was -6.12% (inactive).

For `CCNC(=O)NCc1cccc(Cl)c1`, the compound was classed as inactive.
